# CtBP-E1A blk: CtBP/E1A binding inhibition. 340,000 compounds, 0.49% hits. AID 651724. AlphaScreen GST-E1A/His-CtBP binding, 1536-well; active compounds read low. activity change, % (test concentration not listed); in the data active means activity change below about -65%; inconclusive means mostly about -30% to -63%
#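 In 5 uL wells, 23 nL compound meets equimolar GST-E1A and His-CtBP (5X stock 125 nM each) for 2 h, 37 °C. Beads (5X, 50 ug/mL) then 1 h, 37 °C, dark.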
# Six1-Eya2 inh: blocks human Six1 binding to Eya2; 360,000 compounds, 0.56% hits; Q15475+O00167; activity change, % (no concentration beside the values); AlphaScreen GST-Six1/His-Eya2 binding, biochemical; active compounds read low; in the data active means activity change below about -65%; inconclusive means mostly about -30% to -63%
#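 AlphaScreen with GST-Six1 and His-Eya2 (5X mix: 250 nM and 500 nM), glutathione donor and nickel acceptor beads; buffer 50 mM Tris pH 8.0, 300 mM NaCl, 1 mM TCEP; 1 h at 37 C in the dark.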
# RORgamma inh: inhibitors of mouse ROR gamma transcriptional activity | P51450 | Drosophila S2 Gal4-RORgamma UAS-luciferase reporter, 20 h | Potency, µM (titrated, usually from 53.6 µM), most hits filed as inhibitors | 310,000 compounds, 5.4% hits | AID 2551; further: nearly all actives have a fitted effect of over 60% in size
# Target sequence (P51450 whole entry, looked up, the tested form may be a part): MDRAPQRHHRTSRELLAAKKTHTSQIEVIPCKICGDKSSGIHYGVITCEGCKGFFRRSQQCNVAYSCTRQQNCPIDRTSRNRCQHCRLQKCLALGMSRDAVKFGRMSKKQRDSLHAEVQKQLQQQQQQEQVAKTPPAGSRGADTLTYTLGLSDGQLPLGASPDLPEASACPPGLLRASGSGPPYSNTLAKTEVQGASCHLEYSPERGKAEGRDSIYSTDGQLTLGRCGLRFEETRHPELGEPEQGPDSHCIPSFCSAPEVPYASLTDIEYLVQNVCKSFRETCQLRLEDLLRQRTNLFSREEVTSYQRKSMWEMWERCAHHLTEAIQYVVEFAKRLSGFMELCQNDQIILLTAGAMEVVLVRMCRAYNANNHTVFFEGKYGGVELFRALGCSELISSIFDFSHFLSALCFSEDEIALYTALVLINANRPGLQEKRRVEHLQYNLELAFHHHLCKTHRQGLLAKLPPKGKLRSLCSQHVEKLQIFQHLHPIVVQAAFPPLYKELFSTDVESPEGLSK
#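 Luciferase reporter read in Schneider cells carrying Gal4-RORγ (mouse) and UAS-Photinus luciferase; cells given compound 1 h before 700 uM copper sulfate induction, then incubated 20 h at ambient temperature.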
# p53 reactivator: re-activators of mutant p53; AID 504706; 320,000 compounds, 0.063% hits; Potency, µM (doses to about 92.2 µM), actives largely listed as activators; H1299 p53-A138V BP100-luciferase reporter, luminescence, 24 h; further: nearly all actives have a fitted effect of over 45% in size
#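 p53-null H1299 cells stably carrying temperature-sensitive p53-A138V and a BP100-luciferase reporter were pinned with compounds (4-point, 1:5 series) and held 24 hrs at 37 deg C. Luminescence was read 10 min after detection reagent.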
# VP16 counter: inhibits Gal4-VP16 luciferase reporter, ROR gamma counter-screen. 310,000 compounds, 3.5% hits. Potency, µM (series often up to 53.6 µM), actives largely listed as inhibitors. Drosophila S2 Gal4-VP16 UAS-luciferase, luminescence, 20 h;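 further: Gal4-VP16 expression switched on by copper sulfate through the metallothionein promoter; nearly all actives have a fitted effect of over 50% in size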
# Hits are given with their value; n = inactive; u = inconclusive; x = no result given; [ ] = another dose, or the depositor's remark. Hits are enriched below; roughly 5.4% of the tested compounds scored in any of these assays. Unless noted, the call rests on the fitted dose curve; in most records, active means well fitted curve in the direction sought with a large enough effect; inconclusive means small, poorly fitted or top-dose-only effect, or another doubt; inactive means no such curve, though single readings can be large; an effect the other way counts as inactive or inconclusive.
SMILES,CtBP-E1A blk,Six1-Eya2 inh,RORgamma inh,p53 reactivator,VP16 counter
CC(C)C(NS(=O)(=O)c1cccc2nsnc12)C(=O)Nc1nc2ccc(Cl)cc2s1 (configuration not stated),n,n,22µM,n,u
C/C(=N\NC(=S)Nc1ccccc1C)c1cc2ccccc2o1,u,n,1.3µM,n,7.1µM
COCCn1c(=O)cnc2cnc(OC)nc21,x,x,n,x,n
CCOC(=O)[C@H]1[C@H]2COc3cc(OC)ccc3[C@@H]2N2C(=O)N(c3ccc(Cl)cc3)C(=O)[C@@]12C,n,n,n,n,n
COCCn1c(N)c(N(Cc2ccccc2)C(=O)c2oc3ccccc3c2C)c(=O)[nH]c1=O,n,n,u,n,n[10 µM]
Cc1cccc(N2CCN(C(=O)COc3cccc4c3OC(C)(C)C4)CC2)c1C,n,n,u,n,3.2µM
O=S(=O)(Nc1ccc(-c2csc(-c3ccccc3)n2)cc1)c1ccc(F)cc1,n,n,u,n,u
CC1=NN(C(N)=S)C(=O)C1N=Nc1cccc2ccccc12 (configuration not stated),x,x,0.63µM,n,2.8µM
COc1ccc(-c2cn3c4c(sc3n2)CCCC4)cc1,n,n,11µM,n,10µM
OC[C@H](S)CS,x,x,n[10 µM],x,u
Cc1ccc(S(=O)(=O)NCCCN2CCOCC2)c(C)c1,n,n,n,n,n
COc1ccc2oc(-c3ccc(O)cc3)cc(=O)c2c1,x,x,25.1µM,x,25.1µM
CCC1(C)Cc2ccccc2-c2nc(NN)[nH]c(=O)c21 (configuration not stated),n,n,16µM,n,u
CN(C)c1ccc(C(C[N+](=O)[O-])c2c(N)n(C)c(=O)n(C)c2=O)c(F)c1C#N (configuration not stated),x,n,6.31µM,n,11.2µM
COc1cc(CCC(=O)Nc2cc(C)cc(C)c2)cc(OC)c1OC,x,n,n,n,n
CCn1c(-c2cc(-c3cc(OC)ccc3OC)nc3ccccc23)n[nH]c1=S,n,n,8.9µM,n,n
CCc1n[nH]c(=S)n1/N=C/c1ccc(N(CC)CC)cc1,n,n,2.8µM,n,6.3µM
O=c1c(CN2CCN(Cc3ccccc3F)C(CCO)C2)coc2ccccc12 (configuration not stated),n,n,n,x,n
Nc1nc(-c2ccc(NC(=O)c3ccco3)cc2)cs1,n,n,10µM,n,u
O=[N+]([O-])c1cc2c(cc1/C=N/Nc1nc(N3CCCC3)nc(N3CCCC3)n1)OCO2,n,n,n[10 µM],n,n
COc1ccccc1-c1c(-c2ccc(OCC(=O)NN)cc2O)n[nH]c1C(F)(F)F,n,n,n,n,11µM
COc1ccc(N2C(=O)N(Cc3cccc(F)c3)c3ccccc3S2(=O)=O)cc1,x,x,n,n,n
Cc1cccc(NC(=O)COC(=O)c2ccccn2)c1,n,n,n,n,n
CC1=NN(c2nc(-c3ccc(C)cc3)cs2)C(=O)C1N=Nc1ccccc1O (configuration not stated),n,n,n,n,n
CSc1nnc(C)c(/C=C/Nc2ccc(Cl)cc2)n1,u,-71,n,n,n
COc1ccc(C(=O)N=c2nc3ccccn3s2)cc1,n,n,2.24µM,u,3.98µM
COc1ccc(-n2c(=O)cnc3cnc(Oc4ccccc4)nc32)cc1,x,x,n,x,n
O=C(NCCc1ccc2c(c1)OCCO2)c1ccc(F)cc1,n,n,u,u,n
COc1cc(OC)cc(C(=O)NCC2CCCN(C(=O)c3csc(C(C)C)n3)C2)c1 (configuration not stated),n,n,n,n,n
Cc1ccc(NC(=O)C(NS(=O)(=O)c2cccc3nsnc23)C(C)C)nc1 (configuration not stated),n,n,n,n,n
